# mHTT-CaM PPI inh – inhibitors of human mutant huntingtin-calmodulin interaction. 190,000 compounds, 3.6% hits. AlphaScreen His-mHTT/GST-CaM binding, luminescence. P42858. inhibition, % at 15 µM;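 further: 0% = both proteins with DMSO and 100% = one protein alone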
# Pf apPOL block – Pf-apPOL DNA polymerase inhibition | Recombinant Pf-apPOL, molecular beacon fluorescence, 1.5 h | inhibition, % at 10 µM | 210,000 compounds, 0.25% hits
# Active calls of the source: *; x = not tested or not shown; ! = repeats disagree. A selection: hits, their analogues and other compounds. The true share with any hit is near 3.6%. No stated cut-off is given here; in the data, active means inhibition above about 50%; inactive means the rest.
SMILES,mHTT-CaM PPI inh,Pf apPOL block
Cc1cc(C)c2c3c(sc2n1)C(c1ccncc1)C(C#N)=C(N)O3 (centres undefined),20.0,-7.2
COc1ccc(C2CC(=O)C3=C(C2)Nc2ccccc2NC3c2ccc(C(F)(F)F)cc2)cc1 (centres undefined),53.0*,2.3
CCn1c(C2CCN(C(=O)c3ccc(F)c(F)c3)C2)nc2cccnc21 (centres undefined),-7.8,-6.6
Cc1ccc(C)c(NC(=O)CSc2nc3c(cnn3-c3ccc(F)cc3)c(=O)[nH]2)c1,6.0,1.8
CCC(NS(=O)(=O)c1cc(Cl)ccc1OC)C12CC3CC(CC(C3)C1)C2 (centres undefined),-6.0,-17.6
COCc1cc(C)nc2sc(C(=O)c3cccc([N+](=O)[O-])c3)c(N)c12,0.6,1.8
CCC(=O)N1N=C(c2cccc(NS(=O)(=O)CC)c2)CC1c1cccc([N+](=O)[O-])c1 (centres undefined),-7.9,-2.3
Cc1nn(-c2ccc(F)cc2)c2nc(N3CCC(NC(=O)C4CCC4)CC3)sc12,5.1,-5.5
O=[N+]([O-])c1cccc(-c2csc(N=Nc3c(O)[nH]c4ccc(Br)cc34)n2)c1,x,1.4
Cc1cccc(Nc2nccc(C3CCCN(C(=O)C4CCCO4)C3)n2)c1 (centres undefined),73.5*,-3.2
COc1cc(C(CCN2CCN(c3ccccc3)CC2)c2c(OC)cc(OC)c3c(C)cc(=O)oc23)cc(OC)c1OC (centres undefined),94.2*,-8.9
CCc1cc2c(=O)c(-c3ccccc3)c(C)oc2cc1OC,-0.2,-1.9
O=C(NC1CC1)c1cc(S(=O)(=O)N2CCOCC2)ccc1Cl,-4.9,-3.9
Cc1c(C)c(C)c(C(=O)C(=NOC(=O)c2ccc(Cl)c(Cl)c2)c2ccccc2)c(C)c1C,x,2.3
CCCCOc1ccccc1/C=C1\C(=O)Nc2ccc(Br)cc21,62.0*,3.1
O=C(CSc1nnc(-c2ccco2)c(-c2ccco2)n1)Nc1ccc(Cl)cc1,99.0*,0.9
COc1ccc(C2C=C(c3ccc(C)cc3)Nc3ncnn32)c(OC)c1OC (centres undefined),13.0,-5.1
CN1/C(=C/c2cccc[n+]2CCO)Sc2ccccc21,8.0,-0.7
Nc1c(C=C2C=CC(=O)C=C2)c(=O)nc2sc(C(F)(F)F)nn12,5.0,-5.9
Cc1ccc(C)c(-c2csc(Nc3ccc(F)cc3)n2)c1,48.2,1.1
COc1ccc(C2C(C(=O)c3ccco3)=C(O)C(=O)N2c2nnc(C)s2)cc1OC (centres undefined),0.7,-3.7
N#Cc1ccc(Cl)cc1NC(=O)C1CCCN(c2ccc(-c3ccc(F)cc3)nn2)C1 (centres undefined),-9.2,-6.1
COc1ccc(OC)c(NC(=O)c2cc(S(=O)(=O)NCc3ccccc3)ccc2F)c1,13.0,-8.2
Cc1ccccc1-c1ccc(CN2C(C)C(=O)N(Cc3cn(Cc4ccco4)nn3)CCS2(=O)=O)cc1 (centres undefined),91.9*,-2.4
CNc1cc(-n2nc(C)cc2-c2ccccc2)ncn1,3.0,7.0
SMILES,mHTT-CaM PPI inh,Pf apPOL block
CCCC1(CO)CCCN1C(=O)c1ccc2cc[nH]c2c1 (centres undefined),55.4*,24.6
O=[N+]([O-])c1cc(F)c(N2CCCC2)cc1N1CCCC1,59.1*,1.3
Cc1nn(C)cc1-c1nnc(CCn2cc([N+](=O)[O-])cn2)o1,-6.2,x
CC12CC(NC(=O)N1c1cccc(Cl)c1)c1cc([N+](=O)[O-])ccc1O2 (centres undefined),13.0,-0.9
COc1cccc(C=C2Oc3c(ccc4c3CN(Cc3ccncc3)CO4)C2=O)c1,39.2,-30.3
CCCCN(CC)S(=O)(=O)c1ccc(C(=O)Nc2nnc(C)o2)cc1,22.0,-12.6
Cc1cc(C)nc(N=C(N)Nc2ccccc2[N+](=O)[O-])n1,4.2,-1.6
CCOC(=O)N1CCN(c2nc(-c3ccc(C)cc3)nc3ccccc23)CC1,-8.0,1.6
COc1ccc(OC)c(NC(=O)c2c(NCc3ccncc3)sc3c2CCCC3)c1,70.0*,-16.9
COc1ccccc1NS(=O)(=O)c1ccc2[nH]c3c(c2c1)CCCCC3,96.6*,-1.7
CSc1nc(NC(=O)C(F)(F)F)n(-c2cc(C(F)(F)F)cc(C(F)(F)F)c2)n1,x,-246.5
Oc1ccc2c(c1)c(-c1ccccc1)nn2-c1ccccc1,55.0*,-3.0
OC(CNCCc1ccccc1)c1ccccc1 (centres undefined),-1.9,-6.2
COc1ccc(CNC(=O)c2cnn3c2NC(c2ccc(OC)cc2)CC3C(F)(F)F)cc1 (centres undefined),19.0,-0.6
Cc1c(C)n(CC(O)CNCCCO)c2ccccc12 (centres undefined),15.0,2.8
CCOc1ccc(N=C2C(=O)Nc3ccccc32)cc1,35.0,-1.5
O=C(Nc1nc2c(s1)CCCC2)c1ccc([N+](=O)[O-])o1,18.0,64.0*
O=C(N=Nc1c(O)[nH]c2ccc(Br)cc12)c1ccco1,x,79.5*
Cc1sc(NC(=O)CCC(=O)O)nc1-c1ccccc1,-2.2,0.9
O=[N+]([O-])c1ccc(OCCOc2cccc3cccnc23)cc1,2.4,-0.3
O=C(C1CCN(c2ccc3ccccc3c2)C1=O)N1CCN(Cc2ccccc2)CC1 (centres undefined),54.1*,-1.1
COc1cccc(CN2Cc3cccc4c3[C@H](C=CC4)CC2=O)c1,100.2*,0.0
O=[N+]([O-])c1ccc(NC(c2ccccn2)c2ccc3cccnc3c2O)cc1 (centres undefined),100.0*,-2.5
COc1cc([N+](=O)[O-])ccc1NC(=O)c1c(F)c(F)c(F)c(F)c1F,2.4,-1.8
O=C(CC(c1ccccc1)c1ccccc1)Oc1coc(CSc2ncccn2)cc1=O,98.9*,-1.0
SMILES,mHTT-CaM PPI inh,Pf apPOL block
Cc1ccc(C(=O)NC(C)C)c(C2CCN(Cc3cccc(Cl)c3)CC2)n1,20.6,-6.7
O=C(c1cn2c(n1)CCCC2)N1CCN(c2ccc(F)cc2)CC1,13.3,-4.7
CCCCC(C(=O)O)N1C(=O)C(=Cc2cc(OC)c(OC)c(OC)c2)SC1=S (centres undefined),54.9*,-63.7
COc1cc(/C=C2/SC(=N)NC2=O)ccc1OCc1ccccc1F,60.0*,-2.2
O=C(c1cccc(Br)c1)N1CCC(n2c(-c3ccoc3)nc3cccnc32)C1 (centres undefined),55.3*,-1.1
CCOC(=O)N1CCC(NC=C(C#N)S(=O)(=O)C(C)C)CC1,x,-7.1
O=C(Nc1cnc(N2CCOCC2)nc1)c1ccc(F)c(Cl)c1,4.2,-2.4
O=C(Cc1cc(=O)[nH]c(SCC(=O)Nc2cccc(Cl)c2)n1)NCc1cccs1,-12.0,-5.0
Cc1cc2[nH]c(C(=O)Nc3c(F)cccc3F)c(CN3CCCC3)c2s1,56.0*,2.7
CC(=O)c1ccc(NC(=O)CCn2nc(C)nc2C)cc1,-9.3,3.3
N#Cc1ccc(C(=O)N2CCN(c3nc(CN4CCOCC4)cs3)CC2)cc1,6.2,-0.9

# Screens as filed in PubChem BioAssay.
